This is part of a sample that, as a whole, favours compounds with a hit. Of some 79,000 tested, about 15% had one in any assay. Active and inactive are the calls of the source. Cut-off read from the data, not from the text of the source: active = growth inhibition above about 70%; inactive = the rest.
Experiments:
[1] = NCI Yeast Anticancer Drug Screen. Data for the rad50 strain (AID 155);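 note: 0% = growth of vehicle-only cultures of the same strain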; details: S. cerevisiae rad50 strain growth inhibition; at 50.0 µM; hits give high values
In short: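 Cells are treated with compound, grown, and their growth is then scored against vehicle-only cultures of the same repair-deficient yeast strain.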

[2] = NCI Yeast Anticancer Drug Screen. Data for the mec2-1 strain (AID 157); details: S. cerevisiae mec2-1 strain, at 50.0 µM, hits give high values
In short: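 Using mec2-1 yeast: add compound, measure growth, express inhibition versus vehicle-treated cultures.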

[3] = NCI Yeast Anticancer Drug Screen. Data for the sgs1 mgt1 strain (AID 161);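 note: 0% = growth of cultures given vehicle only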; details: S. cerevisiae sgs1 mgt1 strain, at 50.0 µM, hits give high values
In short: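 This yeast growth screen uses a strain with defined DNA-repair lesions; compound-treated growth is compared with vehicle-treated growth.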

[4] = NCI Yeast Anticancer Drug Screen. Data for the cln2 rad14 strain (AID 165);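 note: 0% = growth equal to vehicle treated cultures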; details: S. cerevisiae cln2 rad14 strain, at 50.0 µM, hits give high values
In short: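 Yeast strain cln2 rad14, bearing defects in cell cycle control and DNA repair, serves as the test system; values reflect growth inhibition compared with vehicle.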

[5] = NCI Yeast Anticancer Drug Screen. Data for the bub3 strain (AID 167); details: S. cerevisiae bub3 mutant strain, at 50.0 µM, hits give high values
In short: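 Part of a panel of yeast mutants defective in DNA damage repair or cell cycle regulation. Each strain is grown with compound, and inhibition is calculated relative to solvent-treated cultures.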

[6] = NCI Yeast Anticancer Drug Screen. Data for the mlh1 rad18 strain (AID 175); details: S. cerevisiae mlh1 rad18 strain growth inhibition; at 50.0 µM; hits give high values
In short: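 Steps: expose repair-defective yeast to compound; measure growth; express inhibition against vehicle-treated controls.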

Measured: growth inhibition

CC1(CO)OC(n2cnc3c(N)ncnc32)C(O)C1O (configuration not stated)
inactive: [1] -25.8% | [2] -30.8% | [3] -52.6% | [4] -8.25% | [5] -14.7% | [6] -29.2%

CCC(C)CC(C)C1=NC(C)(C)CC(C)O1 (configuration not stated)
inactive: [1] 3.65% | [2] -6.55% | [3] 0.75% | [4] -16.6% | [5] 0.2% | [6] 8.3%

O=CC(O)C(O)C(O)C1CNC(=S)O1 (configuration not stated)
inactive: [1] 4.9% | [2] -14.7% | [3] -10.3% | [4] -2.25% | [5] 4.05% | [6] 6.9%

COC(=O)CC(=O)c1cccc([N+](=O)[O-])c1
inactive: [1] 8.95% | [2] -22.1% | [3] -3.15% | [4] 16.5% | [5] -26.8% | [6] 0.15%

O=C1NC=NC1c1ccccc1 (configuration not stated)
inactive: [1] -2.25% | [2] -10.4% | [3] -9.9% | [4] -24.8% | [5] -3.65% | [6] -11.5%

CCCCCCCCCCCC[N+]12CC[N+](C)(CC1)CC2
inactive: [1] 16.2% | [2] -24.4% | [3] -10.7% | [4] -49% | [5] -27.6% | [6] -15.6%

CN(C)Cc1onc(-c2c(Cl)cccc2Cl)c1C(=O)O
inactive: [1] 1.3% | [2] 8.2% | [3] -9.95% | [4] 6.05% | [5] 21.2% | [6] 8.4%

CCNc1nc2c(N)ncnc2n1C1OC(CO)C(O)C1O (configuration not stated)
inactive: [1] 12.8% | [2] -8.4% | [3] 6.45% | [4] -3.35% | [5] -0.1% | [6] -6.6%

CSc1nc2c(nc(N)n2C2OC(CO)C(O)C(O)C2O)c(=O)[nH]1 (configuration not stated)
inactive: [1] -13.7% | [2] 8.45% | [3] -1.85% | [4] -1.2% | [5] -6.2% | [6] -8.9%

CCOC(=O)N(C)C
inactive: [1] 18.9% | [2] 12.8% | [3] 3.65% | [4] 11.1% | [5] 12.1% | [6] 8%

CC(C)N(C(C)C)C1C=CC(N(C(C)C)C(C)C)CC1 (configuration not stated)
inactive: [1] 5% | [2] -15.9% | [3] 2.3% | [4] -33.6% | [5] -7.3% | [6] -0.35%

CCOC(=O)Nc1cccc(Cl)c1Cl
inactive: [1] -31.1% | [2] -39.1% | [3] -22.4% | [4] 6.75% | [5] -27.9% | [6] -8%

CSc1nc(NC2OCC(OC(C)=O)C(OC(C)=O)C2OC(C)=O)c2c(n1)OCC2=O (configuration not stated)
inactive: [1] -17% | [2] -21.6% | [3] -21.6% | [4] 6.1% | [5] 13.4% | [6] -10.5%

CCN1C(=O)CCN(S(=O)(=O)c2ccc(-n3nc(C)cc3C)cc2)C1=S
inactive: [1] -5.55% | [2] -8.45% | [3] -9.15% | [4] -46.4% | [5] 1.7% | [6] -2.3%

Nc1ccc([N+](=O)[O-])c(C(F)(F)F)c1
inactive: [1] 14.1% | [2] -33.6% | [3] 4.25% | [4] -14.4% | [5] -6.55% | [6] 22.6%

CN(C)c1ccc(/C(=N\O)C(=O)O)cc1
inactive: [1] -15.2% | [2] -13.3% | [3] -2.2% | [4] -9.1% | [5] 0.1% | [6] 1.55%

C/C=C\CCCCC
inactive: [1] 13.8% | [2] 9.4% | [3] 15.4% | [4] 24.1% | [5] 34.6% | [6] 10.9%

COc1ccccc1N/C(=C\C(=O)C(=O)NC12CC3CC(CC(C3)C1)C2)c1ccccc1
inactive: [1] 11.4% | [2] 2.55% | [3] 8.65% | [4] 2.25% | [5] 3.75% | [6] 14.2%

CC(C)CCOC(=O)NC1c2ccccc2Oc2ccccc21
inactive: [1] -10% | [2] 3.55% | [3] 3.65% | [4] 18% | [5] 0.1% | [6] -1.3%

CCCCCCCCCCCC(=O)OCC1OC(n2cc(F)c(=O)[nH]c2=O)C(NC(=O)OCc2ccccc2)C(O)C1O (configuration not stated)
inactive: [1] 62.8% | [2] 5.85% | [3] 31.2% | [4] 18.8% | [5] 18.1% | [6] 24.8%

O=C1CCC(CC2CCCCC2)CC1
inactive: [1] -6.7% | [2] -3.95% | [3] -2.8% | [4] -58.6% | [5] -17.7% | [6] -12.2%

COC(=O)c1c(C=O)cccc1[N+](=O)[O-]
inactive: [1] 22.7% | [2] -0.05% | [3] 1.75% | [4] 0.7% | [5] -14.1% | [6] 15.2%

CCOC(=O)CCc1cn2cc(Br)nc(OC)c2n1
inactive: [1] -18.6% | [2] -38% | [3] 14.6% | [4] 19.9% | [5] 3.7% | [6] -13.6%

O=[N+]([O-])c1ccc(-c2csc(N=Nc3c(O)[nH]c4ccccc34)n2)cc1
inactive: [1] -31.2% | [2] -20.2% | [3] -22.4% | [4] -16.7% | [5] -31.4% | [6] -46.4%

CC(=O)Nc1ccc(NC(=O)Nc2cc(Cl)ccc2C)cc1
inactive: [1] 14.3% | [2] 5.05% | [3] 0.7% | [4] 13.1% | [5] 17.8% | [6] 5.1%

CN(C)C(=S)Nc1ccc(S(=O)(=O)N2CCCCC2)cc1
inactive: [1] -7.9% | [2] -28.4% | [3] -2.7% | [4] 1.15% | [5] -16.4% | [6] -7.85%

CCOC(=O)C1CCC/C1=N/Nc1ccc([N+](=O)[O-])cc1[N+](=O)[O-] (configuration not stated)
inactive: [1] -1% | [2] 10.6% | [3] 3.25% | [4] -21.9% | [5] -5.3% | [6] -4.75%

OC1COC(O)(CN2CCOCC2)C(O)C1O (configuration not stated)
inactive: [1] 14.2% | [2] 5.95% | [3] 10.6% | [4] 4.75% | [5] 18.1% | [6] 7.6%

CCCCCCCCCC(C)(O)C(N)=O (configuration not stated)
inactive: [1] 15.1% | [2] -6.15% | [3] 13.2% | [4] -21.6% | [5] -5.65% | [6] 9.65%

O=C([O-])[C+](C=Cc1cccc2ccccc12)C(=O)O
inactive: [1] 9.05% | [2] -5.4% | [3] 8.35% | [4] 5.35% | [5] 3.35% | [6] 31.3%

CCC[C@@H]1CCCC[C@H]1C
inactive: [1] 0.55% | [2] -1.95% | [3] -5.3% | [4] -2.2% | [5] -14.2% | [6] 0.5%

CCCCOC(=O)c1ccc(Cl)c(Cl)c1
inactive: [1] -1.7% | [2] -3.2% | [3] -14.9% | [4] -32.9% | [5] 3% | [6] 7.45%

From PubChem BioAssay (NCI)
